In PubChem BioAssay AID1220 (Sanford-Burnham Center for Chemical Genomics, 2008) one finds inhibition data, which are given here for 105 compounds.

About 1,300 (0.68%) of roughly 190,000 compounds were called active. The sample holds actives, similar compounds and a random draw of the others, so the mix is not that of the screen. Cut-off read from the data, not from the text of the source: active = inhibition above about 50%; inactive = the rest.

Mannose-6-phosphate isomerase (Homo sapiens), sequence (P34949 whole entry, looked up): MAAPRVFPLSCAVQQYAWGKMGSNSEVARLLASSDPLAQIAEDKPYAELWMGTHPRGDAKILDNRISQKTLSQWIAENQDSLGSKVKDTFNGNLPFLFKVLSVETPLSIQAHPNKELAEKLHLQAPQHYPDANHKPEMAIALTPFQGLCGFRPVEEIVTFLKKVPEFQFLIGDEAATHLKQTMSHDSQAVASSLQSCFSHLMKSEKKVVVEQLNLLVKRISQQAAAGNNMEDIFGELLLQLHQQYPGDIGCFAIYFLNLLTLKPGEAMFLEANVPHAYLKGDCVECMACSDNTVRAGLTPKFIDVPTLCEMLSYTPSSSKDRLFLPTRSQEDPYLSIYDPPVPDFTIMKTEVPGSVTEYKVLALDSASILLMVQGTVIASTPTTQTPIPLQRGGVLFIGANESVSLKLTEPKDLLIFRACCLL

This test has as its target Mannose-6-phosphate isomerase (Homo sapiens) (UniProt P34949). Description: human PMI inhibitors, high substrate, primary screen, biochemical, fluorescence intensity, high mannose 6-phosphate (AID 1220). The following applies: recombinant PMI enzyme, coupled fluorescence intensity; at 20 µM; hits give high values.
`Cc1ccc2[nH]c(=O)c(-c3nc4ccccn4c3NCc3ccco3)cc2c1`: the inhibition – broadly, the drop in the measured response relative to a control, in per cent – is -4.9% (inactive).
As for `Cc1cc(C(=O)COc2cccnc2[N+](=O)[O-])c(C)n1Cc1ccco1`, the figure is 59.5% (active).
`CCN1C(=O)C2(C(C#N)=C(N)Oc3c2c(C)nn3-c2ccccc2)c2ccccc21` (stereo not given): the inhibition was 62.1% (active).
Consider `C=C1C(=O)[C@@]23[C@H](O)C[C@@H]4C(C)(C)CC[C@H](O)[C@@]4(C)[C@@H]2CC[C@@H]1[C@H]3O`, for which the inhibition was 3.9% (inactive).
Regarding `CCN1C(=O)C(F)(CC)C(=O)c2ccccc21` (stereo not given), the inhibition was 4.2% (inactive).
For `C#CCNC(=O)C1=C[C@H](c2ccc(Br)cc2)C[C@H](OCCCCO)O1`, the inhibition is 37.7% (inactive).
On to `O=CN1CCN(C(C(=O)NC2CCCC2)c2cc3c(cc2[N+](=O)[O-])OCO3)CC1` (stereo not given), for which the inhibition was 31.4% (inactive).
As to `Cc1cc(N2CCN(c3ccccc3)CC2)nc(-c2ccccc2O)n1`, the inhibition is 2.1% (inactive).
Turning to `Nc1nc(-c2ccc(-c3ccccc3)cc2)cs1`, the inhibition was -2.8% (inactive).
Under `O=c1c2c(nc3n1CCCCC3)-c1ccccc1CC21CCCCC1` stands 1.4% (inactive); under `CCOc1ccc2oc(C(=O)NC3CCN(Cc4ccccc4)CC3)c(C)c2c1`, -4.4% (inactive).
In the case of `CC(C)CC(C(=O)NC1CCCC1)N(Cc1ccc2c(c1)OCO2)C(=O)c1snc(C(N)=O)c1N` (stereo not given), the inhibition is 3.1% (inactive).
On to `O=C(Nc1nn[nH]n1)c1cccc([N+](=O)[O-])c1`, for which the inhibition is 1.8% (inactive).
Under `O=C(COC(=O)c1cccs1)NCc1ccco1` stands -3.4% (inactive); under `CCn1c(C(C)NC(=O)Cc2ccccc2)nc2ccccc21` (stereo not given), -0.2% (inactive); under `COC(=O)CN1C(=O)C2(C(C#N)=C(N)Oc3n[nH]c(-c4cccs4)c32)c2ccccc21` (stereo not given), 7.3% (inactive).
As for `CCOC(=O)c1ccc(NC(=O)CSc2nnc(CNc3ccc(OC)cc3)n2C)cc1`, the figure is 53.5% (active).
Under `COCCNC(=O)Cn1c(=O)n(CCCCCC(=O)NCc2ccc3c(c2)OCO3)c(=O)c2sccc21` stands -13.4% (inactive).
Regarding `COc1ccc(-n2cnc3cc([N+](=O)[O-])ccc32)cc1`, the inhibition is 3.2% (inactive).
In the case of `Cc1c(NC(=O)CN2CCN(c3ccc(F)cc3)CC2)c(=O)n(-c2ccccc2)n1C`, the inhibition is 5.8% (inactive).
In the case of `CCOC(=O)c1c(-c2ccc(C)o2)csc1NC(=O)CN1CCCCC1`, the inhibition is 20.2% (inactive).
Take `Cc1ccccc1-n1c(-c2ccncc2)n[nH]c1=S`: the inhibition is -11.7% (inactive).
`O=C(CC1(O)C(=O)N(Cc2cccc3ccccc23)c2ccccc21)c1cccnc1` (stereo not given): the inhibition was 2.3% (inactive).
As for `N#Cc1c2ccc(O)cc2n2ccccc12`, the figure is 62.6% (active).
Turning to `COc1ccc2c(c1)-c1nc(NC(=O)c3cccs3)sc1CC2`, the inhibition was -22.3% (inactive).
On to `COC(=O)c1cccc(NS(C)(=O)=O)c1C`, for which the inhibition was -5.8% (inactive).
Turning to `COc1cc(-c2nc3ccccn3c2/N=C/c2cc(OC)c(O)cc2Cl)ccc1O`, the inhibition is 41.9% (inactive).
Under `Cc1ccc(C)c(N2CCN(C(=S)Nc3ccc4nc(N5CCOCC5)cc(C)c4c3)CC2)c1` stands 58.5% (active); under `Cc1cc2ncn(CCOc3ccccc3C#N)c2cc1C`, 0.3% (inactive); under `CCOC(=O)C1=C(CSc2nc(C)cc(C)c2C#N)OC(N)=C(C#N)C1c1ccccc1` (stereo not given), 47% (inactive).
On to `CN1C(=S)SC(N(O)C(=O)Nc2ccc(Cl)c(Cl)c2)C1(C)C` (stereo not given), for which the inhibition is 12.6% (inactive).
With `CC1(C)C(=O)Nc2ccccc2N1C(=O)COc1cccnc1[N+](=O)[O-]`, the inhibition is -1.5% (inactive).
For the compound `Cc1nnc(NC(=O)CSc2nnc(-c3ccc(S(=O)(=O)N4CCCC4)cc3)n2C)s1`, the inhibition was -8.6% (inactive).
As for `Cn1c(=O)[nH]c(=O)c2[nH]c(N(Cc3ccccc3)Cc3ccccc3)nc21`, the figure is 10.1% (inactive).
For the compound `COCCN(CCOC)c1nc(N)c2c(N)nc3c(c2c1C#N)CC(=O)N3Cc1ccc(Cl)cc1`, the inhibition was 25.1% (inactive).
For the compound `N#CC1=C(N)N(c2ccccc2)C2=C(C(=O)CCC2)C1c1ccsc1` (stereo not given), the inhibition was 27.6% (inactive).
Turning to `Oc1cccc2cc3cccc(O)c3c(O)c12`, the inhibition was -119% (inactive).
With `COCCn1c(N)c(C(=O)NCC2CCCO2)c2nc3ccccc3nc21` (stereo not given), the inhibition was 71.5% (active).
`CNc1ccc(Br)cc(C(=O)/C=C/c2cccc(Cl)c2Cl)c1=O`: the inhibition was 24.7% (inactive).
For `COc1ccc(C(C#N)N2CCC(c3ccccc3)=N2)cc1OC` (stereo not given), the inhibition was -5.6% (inactive).
For the compound `O=c1[nH][nH]c(C(F)(F)F)c1C=Nc1ccccc1Cl`, the inhibition was -6.7% (inactive).
With `CC(C)C1C(C#N)=C(N)Oc2n[nH]c(-c3ccccc3)c21` (stereo not given), the inhibition was 9% (inactive).
Turning to `CN1CCN(C(c2ccccn2)c2cc(Cl)c3cccnc3c2O)CC1` (stereo not given), the inhibition was 43.8% (inactive).
Under `COC(=O)c1cccc(NC(=S)N2CCOCC2)c1` stands 52.1% (active).
For `COc1ccc(C=C2C(=O)c3ccccc3C2=O)cc1O`, the inhibition was 60.8% (active).
Turning to `CCN(CC)S(=O)(=O)c1cccc(C(=O)OCC(=O)NC(C)c2ccccc2)c1` (stereo not given), the inhibition was -2.8% (inactive).
Consider `C/C(=N\Nc1ccc(F)cc1F)c1ccc(N2CCOCC2)cc1`, for which the inhibition was -144% (inactive).
With `O=C(NCC(=O)N1CCCC1)c1cccs1`, the inhibition was 2% (inactive).
Take `CN(C)CCCN(C(=O)COc1ccccc1)c1nc2c(F)cccc2s1`: the inhibition is -2.9% (inactive).
Under `Cc1ccc2nc(N3CCN(c4ccccc4F)CC3)c(C=O)c(=O)n2c1` stands 19.9% (inactive); under `COc1cccc(-c2nn3c(-c4cc(C)[nH]n4)nnc3s2)c1`, -5.7% (inactive).
As for `COc1ccc(/C=N/Nc2nc(N3CCCC3)nc(N3CCCC3)n2)cc1`, the figure is 0.1% (inactive); as for `COc1ccc(OC)c(NS(=O)(=O)c2cc(OC)ccc2OC)c1`, 2.8% (inactive); as for `CCn1c(CN2CCN(C(=O)c3ccco3)CC2)nc2c1c(=O)n(C)c(=O)n2C`, -1% (inactive).
On to `Nc1c(O)ccc2c1C(=O)c1ccccc1C2=O`, for which the inhibition was 5.1% (inactive).
Under `COCc1nnc(NC(=O)c2ccccc2[N+](=O)[O-])s1` stands -1.2% (inactive); under `COc1cc(OC)c(C2CC(=O)N3CN(c4ccc(C)cc4)CSC3=C2C#N)cc1OC` (stereo not given), 28.2% (inactive); under `COc1cc(N2CCCC2)ccc1C=O`, 23% (inactive).
With `CCOc1ccc(S(=O)(=O)Nc2ccc(O)c(Sc3ncn[nH]3)c2)cc1`, the inhibition was 2.5% (inactive).
`COc1ccc(-c2nc(S(=O)(=O)c3ccccc3)c(N3CCOCC3)o2)cc1`: the inhibition was 3.3% (inactive).
Take `COCCNC(=O)Cn1cc2c(n1)CCC(C)C2` (stereo not given): the inhibition was 4.1% (inactive).
Under `O=C(Nc1ccc(F)cc1)c1cccc(N2C(=O)C3C4CCC(C4)C3C2=O)c1` (stereo not given) stands 9.3% (inactive); under `O=S(=O)(NCc1ccc2c(c1)OCO2)c1cccc(S(=O)(=O)N2CCOCC2)c1`, 52.5% (active).
`COc1ccc(S(=O)(=O)Nc2cc3c4c(oc3c3ccccc23)CCCC4=O)cc1`: the inhibition is 14.6% (inactive).
Under `CCCCCCn1c(N)c(C#N)c2ccc([N+](=O)[O-])cc2c1=O` stands 63.1% (active).
As for `O=C(N/N=C/c1ccc(-c2cccc([N+](=O)[O-])c2)o1)[C@H]1C[C@@H]1c1ccccc1`, the figure is 8.6% (inactive); as for `CCOc1cc(N2CCOCC2)c(OCC)cc1NC(=O)COC(=O)[C@@H]1CCCN1S(=O)(=O)c1ccccc1F`, 53% (active).
As for `Clc1ccc(C2=NCCN2)cc1`, the figure is 1.4% (inactive); as for `CCN1C(=O)c2cccc3c(NC(=O)c4ccccc4)ccc1c23`, 27.7% (inactive).
Consider `NC(=O)c1ccc(Oc2cccc3cccnc23)c([N+](=O)[O-])c1`, for which the inhibition was 50.2% (active).
Consider `COc1cccc(-n2c(C)c3c(OC)cccc(=O)c3c2C)c1`, for which the inhibition is 61% (active).
Turning to `O=C(NC1Cc2ccccc2C1)c1cc(COc2ccc(F)cc2Cl)on1`, the inhibition is -6.1% (inactive).
As for `O=C1C2C3C=CC(C4CC34)C2C(=O)N1/N=C/c1ccc(-c2ccc(F)cc2[N+](=O)[O-])o1` (stereo not given), the figure is 14.4% (inactive); as for `COn1c(C)c(C(C)=O)c2c3nonc3ccc21`, 58% (active); as for `CN(Cc1ccccc1)CC(O)COc1ccc(CNCCc2ccncc2)cc1` (stereo not given), -5.6% (inactive).
In the case of `Cn1c(C(=O)NC2CC2)cc2c(=O)n(C)c3ccccc3c21`, the inhibition is 0% (inactive).
Turning to `O=c1c2c(nc3nc(NCc4ccccc4Cl)[nH]n13)CCC2`, the inhibition is -5.2% (inactive).
With `CC1(C)CC(=O)C(/C=N/c2ncccc2C(=O)O)=C(O)C1`, the inhibition is -18.7% (inactive).
`O=C(c1ccc(Cl)nc1)N1CCc2ccccc2C1`: the inhibition is 5.7% (inactive).
Under `Cc1cc(C)n(-c2ccc(C(=O)O)cc2)n1` stands 30.6% (inactive); under `S=C(Nc1cccc2ccccc12)N1CCN(c2ncccn2)CC1`, 33.6% (inactive); under `O=C(O)Cc1c[nH]c2cccc(O)c12`, 51.5% (active).
Take `COc1ccc(/C(=C/Nc2cccc(Br)c2)C(C)=O)cc1OC`: the inhibition was 4.4% (inactive).
As for `Cc1ccc(/C=N/Nc2nc(N3CCOCC3)nc(N3CCOCC3)n2)o1`, the figure is -10.9% (inactive); as for `CC1=CC(C)(C)Nc2ccc(OC(=O)CN3C(=O)c4ccccc4C3=O)cc21`, 26.2% (inactive); as for `NC(CO)C(=O)NNCc1ccc(O)c(O)c1O` (stereo not given), 60.4% (active).
Under `COc1ccccc1OCC(=O)Sc1ccc(C)cc1` stands 13% (inactive); under `O=C(c1ccco1)N1CCN(C(c2ccc(F)cc2)c2nnnn2Cc2cccs2)CC1` (stereo not given), -6% (inactive); under `Cc1ccc(C2C(C#N)=C(N)N(c3cccnc3)C3=C2C(=O)CCC3)s1` (stereo not given), 56.7% (active).
Regarding `NCC(O)(c1ccc(Cl)cc1)c1ccc(Cl)cc1`, the inhibition was 10.4% (inactive).
Turning to `CC1=CC(=O)C(C(C)C)=C/C1=N/OC(=O)c1cccc([N+](=O)[O-])c1`, the inhibition was -0.5% (inactive).
With `COC(=O)c1ccc(Sc2ccc(C)cc2)c(N)c1`, the inhibition is 9.7% (inactive).
For `Cc1cccc(NS(=O)(=O)c2ccc(Br)s2)n1`, the inhibition is -4.4% (inactive).
Take `COc1ccc2c(c1)O[C@H](c1ccc3c(c1)OCO3)[C@@H](O)C2=O`: the inhibition is -2.7% (inactive).
In the case of `CC1CCCCN1C(=O)CSc1nnc(-c2c[nH]c3ccccc23)o1` (stereo not given), the inhibition is -3.8% (inactive).
With `CC(=O)Nc1c(S(=O)(=O)c2ccccc2)c2nc3ccccc3nc2n1Cc1ccccc1`, the inhibition is 7.9% (inactive).
`Cc1ccc(N(CC(=O)Nc2ccc(F)c(Cl)c2)S(=O)(=O)c2c(C)noc2C)cc1`: the inhibition was 11.9% (inactive).
Turning to `CC1=C(C)/C(=N/OC(=O)c2cccc([N+](=O)[O-])c2)C=CC1=O`, the inhibition is 13.4% (inactive).
As for `S=C(NCCN1CCOCC1)N/N=C/c1ccccc1`, the figure is 3.7% (inactive); as for `CC1CCc2c(sc(NC(=O)CSc3nnc(-c4ccccc4)o3)c2C#N)C1` (stereo not given), 57.2% (active); as for `CCCCn1c(NC(=O)CC)c(C#N)c2nc3ccccc3nc21`, 13% (inactive).
On to `COc1cc(C=C(c2nc3ccccc3s2)c2nc3ccccc3s2)cc(OC)c1O`, for which the inhibition was 54.4% (active).
As for `COc1ccccc1-n1c(=S)[nH]c2c(sc(=S)n2-c2ccccc2)c1=O`, the figure is -3.7% (inactive); as for `Nc1ncc(-n2cncn2)c(-c2ccc(Cl)cc2)n1`, 9.9% (inactive); as for `Cc1ccc(S(=O)(=O)/N=C2/C=C(Sc3ncn[nH]3)C(=O)c3ccccc32)c(C)c1`, 92.7% (active).
